Laboratory results published in PubChem BioAssay (EPA / NIEHS).
Results filed as inconclusive are left out. Calls of active or inactive are those of the source. Rule for the calls, unless noted: active = hit-call score of the fitted dose curve at least 0.9, where 1 is the maximum; inconclusive = response in the unintended direction; inactive = score below 0.9.

Assays:
[1] = TOX21_p53_BLA_p2_viability: Viability Assessment in the Tox21 HCT-116 p53 Agonism Beta-lactamase Assay, Phase 2 (AID 2283591);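 note: compound exposure lasted 16 h at 37 °C; actives lower the ATP signal meaning cytotoxicity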
In short: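 HCT-116 p53-bla cells (4000/well) rested 5 h at 37C, then received compounds in DMSO (217-fold dilution) for 16 h at 37C, 5% CO2. After the CCF4 read, CellTiter-Glo was added; ATP luminescence was read after 30 min at room temperature.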

[2] = biological target: Cellular tumor antigen p53 (Homo sapiens) (UniProt P04637); assay: TOX21_p53_BLA_p2_ratio: Tox21 HCT-116 p53 Agonism Beta-lactamase Assay, Ratio, Phase 2 (AID 2283592)
In short: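 HCT116 cells carrying a p53-responsive beta-lactamase reporter were plated, incubated 5 h at 37C, then dosed with compounds in DMSO (217-fold dilution) for 16 h. CCF4-AM substrate was added for 2 h at room temperature; the 460/530 nm emission ratio gave gain-of-signal activity relative to DMSO.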

[3] = TOX21_p53_BLA_p3_viability: Viability Assessment in the Tox21 HCT-116 p53 Agonism Beta-lactamase Assay, Phase 3 (AID 2283593);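 note: cells exposed to compound for 16 h before reading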
In short: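 HCT-116 cells (4000/well) rested 5 h at 37C, then got DMSO compounds by pin tool (217-fold dilution) for 16 h at 37C, 5% CO2. After the bla read, CellTiter-Glo was added and luminescence read at 30 min, room temperature.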

[4] = biological target: Cellular tumor antigen p53 (Homo sapiens) (UniProt P04637); assay: TOX21_p53_BLA_p3_ratio: Tox21 HCT-116 p53 Agonism Beta-lactamase Assay, Ratio, Phase 3 (AID 2283596)
In short: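 HCT116 p53-bla cells (4000/well) given compound in DMSO (217-fold dilution) after 5 h, incubated 16 h at 37C. CCF4-AM substrate 2 h at room temperature; 460/530 nm emission ratio, gain fitted against DMSO.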

[5] = TOX21_p53_BLA_p4_viability: Viability Assessment in the Tox21 HCT-116 p53 Agonism Beta-lactamase Assay, Phase 4 (AID 2283597);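 note: hits lower the luminescence signal meaning cytotoxicity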
In short: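 HCT116 p53-bla cells (4000/well) rested 5 h at 37C, then received compounds in DMSO (217-fold dilution) for 16 h at 37C, 5% CO2. CellTiter-Glo was added after the CCF4-AM read, and luminescence was read after 30 min at room temperature.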

[6] = biological target: Cellular tumor antigen p53 (Homo sapiens) (UniProt P04637); assay: TOX21_p53_BLA_p5_ratio: Tox21 HCT-116 p53 Agonism Beta-lactamase Assay, Ratio, Phase 5 (AID 2283599)
In short: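 HCT-116 cells carrying a p53-inducible beta-lactamase reporter were seeded at 4000 cells/well and dosed after 5 h with compound in DMSO (217-fold dilution). After 16 h at 37C, CCF4-AM substrate was added for 2 h, and the 460/530 nm emission ratio was scored as gain-of-signal versus DMSO.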

[7] = TOX21_p53_BLA_p5_viability: Viability Assessment in the Tox21 HCT-116 p53 Agonism Beta-lactamase Assay, Phase 5 (AID 2283600)
In short: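 Cells were plated at 4000/well, rested 5 h at 37C, then given compounds in DMSO (217-fold dilution) for 16 h at 37C, 5% CO2. Following the CCF4-AM beta-lactamase read, CellTiter-Glo was added and luminescence was read after 30 min at room temperature.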

[8] = biological target: Cellular tumor antigen p53 (Homo sapiens) (UniProt P04637); assay: TOX21_p53_BLA_p4_ratio: Tox21 HCT-116 p53 Agonism Beta-lactamase Assay, Ratio, Phase 4 (AID 2283601)
In short: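 HCT116 cells carrying an inducible beta-lactamase reporter were plated at 4000 cells/well, rested 5 h, then exposed to compounds in DMSO (217-fold dilution) for 16 h at 37C. CCF4-AM substrate was loaded 2 h at room temperature; 460/530 nm emission ratio scored gain-of-signal versus DMSO.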

[9] = CCTE_Harrill_HTTr_Viability_MCF7: CCTE's 6-hour Cell Viability Assessment for the High-Throughput Transcriptomics (HTTr) Platform, in MCF-7 cells cultured in DMEM + 10% fetal bovine serum, Harrill Lab (AID 2284010; active = hit-call score of the fitted dose curve at least 0.9, where 1 is the maximum; inactive = score below 0.9)
In short: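 Cells were dosed with chemicals in an eight-point dilution series, imaged 6 hours later for propidium iodide uptake, and the endpoint was analyzed by bidirectional fitting against DMSO as negative control.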

[10] = CCTE_Harrill_HTTr_Apoptosis_MCF7: CCTE's 6-hour Apoptosis Assessment for the High-Throughput Transcriptomics (HTTr) Platform, in MCF-7 cells cultured in DMEM + 10% fetal bovine serum, Harrill Lab (AID 2284011; active = hit-call score of the fitted dose curve at least 0.9, where 1 is the maximum; inactive = score below 0.9)
In short: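 MCF-7 cells in DMEM + 10% fetal bovine serum were exposed to chemicals for 6 hours over an eight-point dilution series. Caspase-3/7 activation was imaged by high content imaging with CellEvent Caspase 3/7 Green; bidirectional fitting used DMSO as baseline.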

[11] = biological target: Thyroid hormone receptor alpha (Rattus norvegicus) + Thyroid hormone receptor beta (Rattus norvegicus) (UniProt P18113+P63059); assay: TOX21_TR_LUC_GH3_Antagonist_Followup: Tox21 GH3 Thyroid Hormone Receptor Antagonism Luciferase Follow-Up Assay (AID 2283942)
In short: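 Rat pituitary GH3 cells with a TRα/TRβ-driven luciferase reporter, 5 h attachment, then 15 concentrations (92 uM to 5nM final) plus 1.0 nM T3 agonist, 24 h at 37C/5% CO2. ONE-Glo luminescence; signal change fitted against DMSO baseline.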

[12] = biological target: THRA (gene 7067) (UniProt P10827); assay: TOX21_TRA_COA_Antagonist_Followup_ratio: Tox21 Thyroid Hormone Receptor alpha Antagonism through Coactivator Recruitment Follow-Up Assay, Ratio (AID 2283953)
In short: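 520:495 nm emission ratio (excitation 340 nm) reports fluorescein-SRC-2 peptide recruitment to GST-TRα LBD by TR-FRET with Tb anti-GST antibody. Values were normalized to DMSO (0%) and T3 control wells (100%); loss of signal indicated antagonism.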

[13] = biological target: THRB (gene 7068) (UniProt P10828); assay: TOX21_TRB_BLA_Antagonist_Followup_ratio: Tox21 Thyroid Hormone Receptor beta Antagonism Beta-lactamase (BLA) Follow-Up Assay, Ratio (AID 2283958)
In short: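 HEK293T TRb-bla (GAL4 DBD + hTRβ LBD), 2% cs-FBS phenol red-free DMEM, 5 h attach; cpds 11-pt triplicate, 18 h 37C; CCF4-AM 2 h RT; 460/530 ratio vs DMSO; CellTiter-Glo viability same wells.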

[14] = TOX21_TRB_BLA_Antagonist_Followup_viability: Viability Assessment in the Tox21 Thyroid Hormone Receptor beta Antagonism Beta-lactamase (BLA) Follow-Up Assay (AID 2283961)
In short: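 HEK293T cells stably expressing GAL4-DBD/human TRβ-LBD with UAS-bla reporter, 3,000 cells/well in phenol red-free DMEM, 2% charcoal-stripped FBS. Compounds at 11 concentrations in triplicate, 18 h at 37C/5% CO2; viability by CellTiter-Glo luminescence after 30 min at room temperature.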

[15] = biological target: THRB (gene 7068) (UniProt P10828); assay: TOX21_TRB_COA_Antagonist_Followup_ratio: Tox21 Thyroid Hormone Receptor beta Antagonism through Coactivator Recruitment Follow-Up Assay, Ratio (AID 2283967)
In short: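 Cell-free TR-FRET coactivator recruitment with GST-tagged TRβ LBD (5.0 nM) and fluorescein-labeled SRC-2 peptide (200 nM) detected by terbium anti-GST antibody (2 nM). The 520:495 nm emission ratio was normalized to DMSO (0%) and T3 (100%).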

[16] = biological target: Retinoic acid receptor RXR-alpha (Homo sapiens) (UniProt P19793); assay: TOX21_TR_RXR_BLA_Antagonist_Followup_ratio: Tox21 Thyroid Hormone Receptor beta Retinoid X Receptor alpha (RXRa) Antagonism Beta-lactamase (BLA) Follow-Up Assay, Ratio (AID 2283972)
In short: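 RXRa-UAS-bla HEK293T cells in phenol red-free DMEM with 2% charcoal-stripped FBS; compounds at 11 concentrations in triplicate, 16 h at 37C. LiveBLAzer FRET-B/CCF4-AM substrate 2 h at room temperature; read as 460:530 nm ratio versus DMSO.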

[17] = system: Brachyury (BRA) Protein Expression, Deisenroth Lab, TBXT (gene 6862); assay: CCTE_Deisenroth_DEVTOX-GLR_legacy_Bra: (Legacy) CCTE's DevTox GLR-Endo Assay Evaluation of Brachyury (BRA) Protein Expression, Deisenroth Lab (AID 2284329; active = hit-call score of the fitted dose curve at least 0.9, where 1 is the maximum; inactive = score below 0.9)
In short: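 RUES2-GLR human pluripotent cells differentiated 48 h with two 24-h-interval chemical exposures (1 nM - 200 uM, 10 points); fixed, nuclear-stained, imaged. Bra+ cell percentage (intensity 5x BMAD above pluripotent control median) fitted relative to 0.2% DMSO.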

[18] = CCTE_Deisenroth_DEVTOX-GLR_legacy_CellCount: (Legacy) Viability Assessment in CCTE's DevTox GLR-Endo Assay, Deisenroth Lab (AID 2284331; active = hit-call score of the fitted dose curve at least 0.9, where 1 is the maximum; inactive = score below 0.9); conditions: actives raise or lower the signal
In short: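 Nuclei count by fluorescence high-content imaging (5 fields/well) after 48 h differentiation of RUES2-GLR cells. Two exposures, 24 h apart; 1 nM - 200 uM series; n=4. Bidirectional fit vs DMSO.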

[19] = system: SRY-box transcription factor 17 (SOX17) Protein Expression, Deisenroth Lab, SOX17 (gene 64321); assay: CCTE_Deisenroth_DEVTOX-GLR_legacy_Sox17: (Legacy) CCTE's DevTox GLR-Endo Assay Evaluation of SRY-box transcription factor 17 (SOX17) Protein Expression, Deisenroth Lab (AID 2284341; active = hit-call score of the fitted dose curve at least 0.9, where 1 is the maximum; inactive = score below 0.9); conditions: actives raise or lower the signal
In short: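 RUES2-GLR human pluripotent cells, seeded 24 h, then differentiated 48 h in defined media with two chemical exposures 24 h apart (1 nM - 200 uM, 10 points). Sox17+ fraction from high-content fluorescence imaging; bidirectional fit versus 0.2% DMSO.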

[20] = system: SRY-box transcription factor 2 (SOX2) Protein Expression, Deisenroth Lab, SOX2 (gene 6657); assay: CCTE_Deisenroth_DEVTOX-GLR_legacy_Sox2: (Legacy) CCTE's DevTox GLR-Endo Assay Evaluation of SRY-box transcription factor 2 (SOX2) Protein Expression, Deisenroth Lab (AID 2284346; active = hit-call score of the fitted dose curve at least 0.9, where 1 is the maximum; inactive = score below 0.9)
In short: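 RUES2-GLR human pluripotent cells seeded 24 h, then differentiated 48 h in defined media with two chemical doses 24 h apart (10-point, 1 nM–200 uM). Fixed, nuclear-stained, imaged; % Sox2+ cells (>5x BMAD over endoderm control median), DMSO-subtracted, fitted upward.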

[21] = system: SRY-box transcription factor 2 (SOX2) Protein Expression, Deisenroth Lab, SOX2 (gene 6657); assay: CCTE_Deisenroth_DEVTOX-GLR_Endo_SOX2: CCTE's DevTox GLR-Endo Assay Evaluation of SRY-box transcription factor 2 (SOX2) Protein Expression, Deisenroth Lab (AID 2284412)
In short: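 RUES2-GLR human pluripotent cells were seeded 24 h, then differentiated 48 h with two chemical exposures 24 h apart. Cells were fixed, nuclei stained and imaged by high-content microscopy. Endpoint is %SOX2+ cells over cell count, minus 0.2% DMSO control; 10-point series 1 nM–200 uM.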

[22] = system: SRY-box transcription factor 17 (SOX17) Protein Expression, Deisenroth Lab, SOX17 (gene 64321); assay: CCTE_Deisenroth_DEVTOX-GLR_Endo_SOX17: CCTE's DevTox GLR-Endo Assay Evaluation of SRY-box transcription factor 17 (SOX17) Protein Expression, Deisenroth Lab (AID 2284413; active = hit-call score of the fitted dose curve at least 0.9, where 1 is the maximum; inactive = score below 0.9)
In short: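 Endpoint: % change in SOX17+ fraction (SOX17+ cells / cell count) vs 0.2% DMSO solvent control. RUES2-GLR reporter cells, 48 h endoderm differentiation, two doses at 24 h intervals, high-content fluorescence imaging, 5 fields/well.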

[23] = system: Brachyury (BRA) Protein Expression, TBXT (gene 6862); assay: CCTE_Deisenroth_DEVTOX-GLR_Endo_BRA: CCTE's DevTox GLR-Endo Assay Evaluation of Brachyury (BRA) Protein Expression, Deisenroth Lab (AID 2284417; active = hit-call score of the fitted dose curve at least 0.9, where 1 is the maximum; inactive = score below 0.9)
In short: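 RUES2-GLR human pluripotent cells, seeded 24 h, then differentiated 48 h in defined media with two chemical exposures 24 h apart (10-point series, 1 nM - 200 uM). Fixed, nuclear-stained, imaged; endpoint is percent BRA+ cells minus 0.2% DMSO control.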

[24] = CCTE_Deisenroth_DEVTOX-GLR_Endo_CellCount: Viability Assessment in CCTE's DevTox GLR-Endo Assay, Deisenroth Lab (AID 2284420; active = hit-call score of the fitted dose curve at least 0.9, where 1 is the maximum; inactive = score below 0.9)
In short: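 RUES2-GLR human pluripotent cells seeded 24 h, then differentiated 48 h with two chemical exposures at 24 h intervals (10-point, 1 nM - 200 uM). Fixed, nuclear-stained, imaged; nuclei counts give % change in cell count versus 0.2% DMSO.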

[25] = system: SRY-box transcription factor 2 (SOX2) Protein Expression, Deisenroth Lab, SOX2 (gene 6657); assay: CCTE_Deisenroth_DEVTOX-GLR_Pluri_SOX2: CCTE's DevTox GLR-Pluri Assay Evaluation of SRY-box transcription factor 2 (SOX2) Protein Expression, Deisenroth Lab (AID 2284428; active = hit-call score of the fitted dose curve at least 0.9, where 1 is the maximum; inactive = score below 0.9)
In short: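 Human pluripotent RUES2-GLR cells were seeded 24 h, then differentiated 48 h in defined media with two chemical doses at 24-h intervals (10-point, 1 nM–200 uM). Nuclear-stained cells were imaged; SOX2+ cells/cell count gave percent change versus 0.2% DMSO control.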

[26] = CCTE_Deisenroth_DEVTOX-GLR_Pluri_CellCount: Viability Assessment in CCTE's DevTox GLR-Pluri Assay Evaluation of Total Cell Counts, Deisenroth Lab (AID 2284430; active = hit-call score of the fitted dose curve at least 0.9, where 1 is the maximum; inactive = score below 0.9)
In short: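 RUES2-GLR human pluripotent cells, seeded 24 h, then differentiated 48 h with two chemical exposures 24 h apart; 10-point series 1 nM - 200 uM. Fixed, nuclear-stained, imaged (5 fields/well); nuclei count as % change vs 0.2% DMSO.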

Measured: AC50

Chain of Cellular tumor antigen p53 (Homo sapiens) (P04637 whole entry, looked up): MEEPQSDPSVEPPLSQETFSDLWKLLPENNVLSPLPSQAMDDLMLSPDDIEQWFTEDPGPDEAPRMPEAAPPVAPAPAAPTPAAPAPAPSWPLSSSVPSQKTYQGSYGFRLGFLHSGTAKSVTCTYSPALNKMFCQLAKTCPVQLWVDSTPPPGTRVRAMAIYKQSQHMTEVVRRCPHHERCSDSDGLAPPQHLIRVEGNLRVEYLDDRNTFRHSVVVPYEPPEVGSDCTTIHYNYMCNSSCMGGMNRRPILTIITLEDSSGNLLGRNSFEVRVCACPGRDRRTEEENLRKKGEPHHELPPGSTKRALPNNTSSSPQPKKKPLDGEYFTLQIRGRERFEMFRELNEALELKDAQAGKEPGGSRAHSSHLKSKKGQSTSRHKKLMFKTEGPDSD
Chain of THRB (gene 7068) (P10828 whole entry, looked up, the tested form may be a part): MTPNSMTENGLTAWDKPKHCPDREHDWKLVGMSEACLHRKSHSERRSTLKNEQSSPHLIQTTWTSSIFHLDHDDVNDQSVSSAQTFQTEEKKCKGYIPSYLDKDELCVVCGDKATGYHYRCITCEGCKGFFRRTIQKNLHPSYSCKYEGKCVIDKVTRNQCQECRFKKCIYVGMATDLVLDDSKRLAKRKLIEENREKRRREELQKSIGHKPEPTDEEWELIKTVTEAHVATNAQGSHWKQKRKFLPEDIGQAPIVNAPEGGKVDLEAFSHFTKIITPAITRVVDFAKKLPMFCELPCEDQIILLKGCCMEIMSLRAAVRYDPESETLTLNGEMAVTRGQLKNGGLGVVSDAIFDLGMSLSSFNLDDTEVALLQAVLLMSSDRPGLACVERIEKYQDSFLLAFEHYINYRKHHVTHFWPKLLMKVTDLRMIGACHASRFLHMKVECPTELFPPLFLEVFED
Chain of THRA (gene 7067) (P10827 whole entry, looked up, the tested form may be a part): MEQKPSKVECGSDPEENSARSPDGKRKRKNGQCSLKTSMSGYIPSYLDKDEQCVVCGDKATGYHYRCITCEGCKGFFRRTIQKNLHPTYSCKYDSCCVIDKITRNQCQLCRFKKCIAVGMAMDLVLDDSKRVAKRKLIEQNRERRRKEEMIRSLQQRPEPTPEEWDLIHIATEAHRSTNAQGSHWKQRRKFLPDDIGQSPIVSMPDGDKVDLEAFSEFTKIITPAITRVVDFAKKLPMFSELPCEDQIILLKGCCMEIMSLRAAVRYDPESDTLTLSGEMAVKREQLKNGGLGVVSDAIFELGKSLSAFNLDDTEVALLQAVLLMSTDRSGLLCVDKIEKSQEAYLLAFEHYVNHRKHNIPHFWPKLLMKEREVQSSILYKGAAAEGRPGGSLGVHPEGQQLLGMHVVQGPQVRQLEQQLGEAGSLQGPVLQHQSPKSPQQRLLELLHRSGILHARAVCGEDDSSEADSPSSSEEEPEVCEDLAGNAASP
Chain of Retinoic acid receptor RXR-alpha (Homo sapiens) (P19793 whole entry, looked up): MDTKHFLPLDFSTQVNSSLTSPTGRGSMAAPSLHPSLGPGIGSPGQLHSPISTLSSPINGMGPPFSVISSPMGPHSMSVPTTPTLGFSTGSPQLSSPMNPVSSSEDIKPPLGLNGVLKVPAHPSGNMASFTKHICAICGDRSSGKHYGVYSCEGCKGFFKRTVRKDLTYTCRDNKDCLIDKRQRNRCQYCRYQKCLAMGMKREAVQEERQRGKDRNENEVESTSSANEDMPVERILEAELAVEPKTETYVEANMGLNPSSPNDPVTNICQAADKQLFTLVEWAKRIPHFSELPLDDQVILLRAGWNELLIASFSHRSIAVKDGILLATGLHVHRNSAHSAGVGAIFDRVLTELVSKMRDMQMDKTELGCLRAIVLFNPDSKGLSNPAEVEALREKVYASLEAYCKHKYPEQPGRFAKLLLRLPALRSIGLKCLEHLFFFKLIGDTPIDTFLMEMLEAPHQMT

O=C(O)CN(CCN(CC(=O)O)CC(=O)O)CC(=O)O
inactive: [1] | [2] | [3] | [4] | [5] | [6] | [7] | [8] | [9] | [10]

O=C1CCC(c2ccccc2)(C2CCN(Cc3ccccc3)CC2)C(=O)N1 (centres undefined)
inactive: [1] | [2] | [3] | [4] | [5] | [6] | [8]

CC1(C)N=C(N)N=C(N)N1c1ccc(Cl)cc1
active: [1] 6.72 µM | [2] 28.2 µM | [3] 13.9 µM | [5] 6.46 µM | [7] 7.84 µM | [14] 32.1 µM
inactive: [4] | [6] | [8] | [11] | [12] | [13] | [15] | [16]

COc1cc2c(Nc3ccc(Br)cc3F)ncnc2cc1OCC1CCN(C)CC1
inactive: [1] | [2] | [3] | [4] | [5] | [6] | [7] | [8] | [25] | [26]
active: [17] 8.49 µM | [18] 4.51 µM | [19] 4.92 µM | [20] 7.85 µM | [21] 8.62 µM | [22] 4.83 µM | [23] 6.72 µM | [24] 4.46 µM
